Measured values taken from PubChem BioAssay (Tox21).
Records with an inconclusive call do not appear. Active and inactive are the calls of the source. Unless noted, calls follow the shape of the full dose curve.

Key:
[1] = Nuclear factor erythroid 2-related factor 2/antioxidant responsive element (Nrf2/ARE) small molecule agonists: qHTS cell viability counter screen in human keratinocytes (AID 1919968; active = well fitted curve in the direction sought with a large enough effect in the repeat runs; an effect the other way counts as inactive or inconclusive; also: nearly all actives have a fitted effect of over 55% in size; also: potency is read from the fitted curve at half-maximal effect)
Method in brief: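 Seed 1,500 KeratinoSens cells per well, then incubate 5 h at 37 C/5% CO2. Add compounds in DMSO and incubate 23 h. Add CellTiter-Fluor, wait 1 h and read fluorescence.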

[2] = Nuclear factor erythroid 2-related factor 2/antioxidant responsive element (Nrf2/ARE) small molecule agonists: luciferase reporter gene qHTS assay in human keratinocytes (AID 1919969); also: nearly all actives have a fitted effect of over 35% in size
[3] = target: KiSS-1 receptor (Homo sapiens) (UniProt Q969F8); test: Human kisspeptin (KISS1R) small molecule agonists, calcium flux assay in KISS1R-HEK293 cells (AID 1920064; active = well fitted curve in the direction sought with a large enough effect in the repeat runs; an effect the other way counts as inactive or inconclusive)
KiSS-1 receptor (Homo sapiens), sequence (Q969F8 whole entry, looked up): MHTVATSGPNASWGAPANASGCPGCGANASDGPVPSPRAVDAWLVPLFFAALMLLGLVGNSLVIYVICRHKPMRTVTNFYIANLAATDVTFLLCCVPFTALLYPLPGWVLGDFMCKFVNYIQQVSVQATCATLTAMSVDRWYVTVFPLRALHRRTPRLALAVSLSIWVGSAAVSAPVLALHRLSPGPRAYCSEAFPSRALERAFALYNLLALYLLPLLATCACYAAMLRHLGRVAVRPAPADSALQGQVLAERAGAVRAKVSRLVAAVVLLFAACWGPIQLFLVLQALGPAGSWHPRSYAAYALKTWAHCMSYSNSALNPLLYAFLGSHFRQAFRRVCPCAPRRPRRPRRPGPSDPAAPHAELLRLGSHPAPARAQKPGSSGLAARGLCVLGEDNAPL
Method in brief: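 Cells plated and incubated 18 h; dye added, 1 h at 37 C; compounds in DMSO pinned in; signal read at 480/540 nm every second for 3 min. Each compound tested at 15 concentrations in triplicate.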

[4] = G protein-coupled receptor (GPCR) small molecule agonists, calcium flux assay: HEK293 wild type cell line counter screen (AID 1920065)
Method in brief: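 Counter-screen of the Tox21 10K library for non-specific calcium release: dye-loaded cells received compounds in DMSO and were monitored by kinetic fluorescence (480/540 nm, 3 min). Fifteen concentrations, run in triplicate.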

[5] = p53 small molecule agonists, cell-based qHTS assay with human liver microsomes (AID 1963577);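 also: p53 response element beta-lactamase reporter cells with liver microsomes plus NADPH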
Method in brief: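 Metabolically competent format: test substances, human liver microsomes and NADPH (both 0.5 mg/mL final) incubated with p53RE-bla cells 16 h at 37 C. Beta-lactamase reporter signal then quantified by fluorescence.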

[6] = p53 small molecule agonists, cell-based qHTS assay with rat liver microsomes (AID 1963578)
Method in brief: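 Each plate received p53RE-bla cells, then compound, then rat liver microsomes and NADPH (both 0.5 mg/mL final). Plates were held 16 h at 37 C, and beta-lactamase activity was detected with LiveBLAzer over 2 h.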

[7] = p53 small molecule agonists, cell-based qHTS assay with rat liver microsomes: qHTS cell viability counter screen (AID 1963580); also: nearly all actives have a fitted effect of over 45% in size
Method in brief: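 p53RE-bla HCT-116 cells (4,000/well) rested 5 h at 37 C, then given Tox21 compounds in DMSO with rat liver microsomes (0.5 mg/mL final) plus NADPH (0.5 mg/mL final) for 16 h at 37 C. Viability read by CellTiter-Glo luminescence after 30 min at room temperature.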

[8] = p53 small molecule agonists, cell-based qHTS assay: qHTS cell viability counter screen (AID 1963581); also: nearly all actives have a fitted effect of over 45% in size
Method in brief: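 Cells: HCT-116 with p53 response element-driven beta-lactamase. Treatment: 16 h, 37 C, compounds in DMSO. Read: CellTiter-Glo luminescence after 30 min RT.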

[9] = p53 small molecule agonists, cell-based qHTS assay (AID 1963582; active = well fitted activation curve with a large enough effect in the signal ratio in the repeat runs, not every such curve was filed as active; the % refers to the signal ratio)
Method in brief: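 Quantitative HTS in p53RE-bla cells: after a 5 h settling period, compounds delivered in DMSO were left on cells for 16 h at 37 C, and reporter induction was measured as fluorescence following 2 h substrate loading.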

[10] = target: Muscarinic acetylcholine receptor M1 (Homo sapiens) (UniProt P11229); test: Cholinergic receptor muscarinic 1 (CHRM1) small molecule antagonists, cell-based qHTS assay (AID 1963588); also: nearly all actives have a fitted effect of over 40% in size; also: potency is read from the fitted curve at half-maximal effect
Muscarinic acetylcholine receptor M1 (Homo sapiens), sequence (P11229 whole entry, looked up): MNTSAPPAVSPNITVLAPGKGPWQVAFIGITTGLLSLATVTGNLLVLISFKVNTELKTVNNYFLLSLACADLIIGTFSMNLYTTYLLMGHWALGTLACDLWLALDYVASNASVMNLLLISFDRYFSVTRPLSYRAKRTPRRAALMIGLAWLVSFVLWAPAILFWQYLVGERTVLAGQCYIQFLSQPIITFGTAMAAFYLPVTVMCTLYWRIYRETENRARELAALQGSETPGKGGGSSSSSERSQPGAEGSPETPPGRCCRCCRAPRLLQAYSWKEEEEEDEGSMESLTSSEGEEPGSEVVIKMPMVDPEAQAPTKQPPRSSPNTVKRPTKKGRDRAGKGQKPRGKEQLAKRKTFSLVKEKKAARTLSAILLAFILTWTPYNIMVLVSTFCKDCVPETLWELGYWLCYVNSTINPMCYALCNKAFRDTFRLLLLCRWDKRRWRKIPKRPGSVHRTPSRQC
Method in brief: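 CHRM1-CHO calcium-flux assay, antagonist mode. Cells were seeded 18 h, dye-loaded 1 h at 37 C and given compound for 5 min at RT, then acetylcholine was added at 50nM. FDSS fluorescence was read 3 min; 15 concentrations, three runs.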

[11] = target: Muscarinic acetylcholine receptor M1 (Homo sapiens) (UniProt P11229); test: Cholinergic receptor muscarinic 1 (CHRM1) small molecule agonists, cell-based qHTS assay (AID 1963589); also: nearly all actives have a fitted effect of over 35% in size
Method in brief: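 Agonist-mode qHTS in CHO cells stably carrying human muscarinic M1. Intracellular calcium is tracked by fluorescence every second after compound transfer; each compound runs at 15 concentrations in three independent runs.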

[12] = target: Beta-2 adrenergic receptor (Homo sapiens) (UniProt P07550); test: Adrenergic beta2 receptor (ADRB2) small molecule antagonists, cell-based qHTS assay (AID 1963592); also: nearly all actives have a fitted effect of over 50% in size; also: potency is read from the fitted curve at half-maximal effect; as to activity change, negative = inhibition: series mostly up to about 92 µM
Beta-2 adrenergic receptor (Homo sapiens), sequence (P07550 whole entry, looked up): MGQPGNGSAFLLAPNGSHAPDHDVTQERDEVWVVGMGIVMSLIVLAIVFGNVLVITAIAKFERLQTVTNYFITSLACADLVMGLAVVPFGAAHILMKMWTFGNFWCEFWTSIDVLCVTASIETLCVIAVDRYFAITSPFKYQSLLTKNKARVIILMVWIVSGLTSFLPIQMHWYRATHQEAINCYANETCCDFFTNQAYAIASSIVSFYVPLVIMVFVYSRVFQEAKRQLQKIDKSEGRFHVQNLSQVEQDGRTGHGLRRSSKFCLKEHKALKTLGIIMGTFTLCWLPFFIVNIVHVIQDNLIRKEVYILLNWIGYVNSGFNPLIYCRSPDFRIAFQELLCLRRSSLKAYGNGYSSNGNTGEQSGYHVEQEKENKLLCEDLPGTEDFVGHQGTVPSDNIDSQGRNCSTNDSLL
Method in brief: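 Cells (CHO, stable ADRB2 overexpression) incubated 18-20hr at 37C; compounds added from DMSO; agonist mix (1nM isoproterenol, 100uM IBMX, 25uM Ro-20-1724) added; 0.5hr RT; d2-cAMP and anti-cAMP-cryptate added; 1hr RT; 665/615 nm read.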

[13] = target: Beta-2 adrenergic receptor (Homo sapiens) (UniProt P07550); test: Adrenergic beta2 receptor (ADRB2) small molecule agonists, cell-based qHTS assay (AID 1963593);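 also: CHO cells stably overexpressing human ADRB2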
Method in brief: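 CHO cells stably over-expressing ADRB2 were plated overnight at 37C, then dosed with compounds plus a stimulation mix containing 100uM IBMX and 25uM Ro-20-1724 for 0.5hr at room temperature. cAMP was measured by HTRF competition, 1hr.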

[14] = target: D(2) dopamine receptor (Homo sapiens) (UniProt P14416); test: Dopamine D2 receptor (DRD2) small molecule antagonists, cell-based qHTS assay (AID 1963595; active = well fitted inhibition curve with a large enough effect in the signal ratio in the repeat runs, with a control signal flat; the % refers to the signal ratio; also: potency is read from the fitted curve at half-maximal effect)
D(2) dopamine receptor (Homo sapiens), sequence (P14416 whole entry, looked up): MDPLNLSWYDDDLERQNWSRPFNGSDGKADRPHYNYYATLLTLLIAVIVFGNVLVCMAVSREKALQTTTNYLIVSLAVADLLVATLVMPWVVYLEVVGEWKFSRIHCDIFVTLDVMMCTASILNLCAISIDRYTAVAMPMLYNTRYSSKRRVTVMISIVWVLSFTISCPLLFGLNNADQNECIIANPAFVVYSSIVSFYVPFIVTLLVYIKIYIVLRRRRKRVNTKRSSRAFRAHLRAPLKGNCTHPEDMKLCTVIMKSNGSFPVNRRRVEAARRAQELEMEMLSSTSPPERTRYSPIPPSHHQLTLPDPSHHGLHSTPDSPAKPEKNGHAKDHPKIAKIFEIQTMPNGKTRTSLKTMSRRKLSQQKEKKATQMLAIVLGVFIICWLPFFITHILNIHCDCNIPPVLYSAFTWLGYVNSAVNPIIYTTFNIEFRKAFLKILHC
Method in brief: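 Human DRD2 antagonist qHTS measuring cAMP by HTRF. The cells are exposed to compound for 10 min, then to NKH477 (200 nM) and quinpirole (12 nM) for 30 min at RT, with Ro20-1724 (0.1 mM) present throughout.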

[15] = p53 small molecule agonists, cell-based qHTS assay with human liver microsomes: qHTS cell viability counter screen (AID 1963579); also: nearly all actives have a fitted effect of over 45% in size; also: potency is read from the fitted curve at half-maximal effect
Method in brief: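 Tox21 library compounds, delivered from DMSO stocks, were tested on p53RE-bla cells together with 0.5 mg/mL human liver microsomes and 0.5 mg/mL NADPH (final) over 16 h at 37 C; CellTiter-Glo luminescence served as the cytotoxicity measure.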

[16] = cAMP Responsive Elements (CRE) small molecule agonists, cell-based qHTS assay (AID 1963590)
Method in brief: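 Agonist mode qHTS in CRE-bla HEK 293T cells: compounds dosed from DMSO for 3 h at 37 C/5% CO2, followed by LiveBLAzer B/G FRET substrate for 2 h at room temperature.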

[17] = cAMP Responsive Elements (CRE) small molecule antagonists, cell-based qHTS assay (AID 1963591; active = well fitted inhibition curve with a large enough effect in the signal ratio in the repeat runs, not every such curve was filed as active; the % refers to the signal ratio)
Method in brief: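 Antagonist mode: test compounds are co-incubated with the adenylyl cyclase activator NKH477 (0.25 uM final) on CRE-bla HEK293T cells for 3 h at 37 °C, followed by LiveBLAzer substrate loading.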

[18] = target: 5-hydroxytryptamine receptor 2A (Homo sapiens) (UniProt P28223); test: 5-hydroxytryptamine receptor 2A (HTR2A) small molecule antagonists, cell-based qHTS assay (AID 1963586); also: nearly all actives have a fitted effect of over 45% in size
5-hydroxytryptamine receptor 2A (Homo sapiens), sequence (P28223 whole entry, looked up): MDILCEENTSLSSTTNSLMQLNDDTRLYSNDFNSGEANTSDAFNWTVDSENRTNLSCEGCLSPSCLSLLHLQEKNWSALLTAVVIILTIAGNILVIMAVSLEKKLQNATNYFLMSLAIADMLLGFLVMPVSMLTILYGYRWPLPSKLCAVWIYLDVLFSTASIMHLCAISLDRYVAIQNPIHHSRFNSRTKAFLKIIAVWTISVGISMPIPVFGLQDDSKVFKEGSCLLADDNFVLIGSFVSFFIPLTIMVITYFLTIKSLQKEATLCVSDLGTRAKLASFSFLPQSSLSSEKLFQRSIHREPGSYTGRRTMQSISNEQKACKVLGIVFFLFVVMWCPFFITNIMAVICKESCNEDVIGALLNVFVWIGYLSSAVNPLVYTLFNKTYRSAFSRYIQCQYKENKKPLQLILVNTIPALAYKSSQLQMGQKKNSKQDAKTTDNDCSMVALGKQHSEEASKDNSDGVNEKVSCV
Method in brief: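 Antagonist-mode intracellular calcium assay: DOI (4 nM) added after 5 min compound pre-incubation at room temperature to dye-loaded HTR2A-CHO cells. Fluorescence followed for 3 min, sampled every second.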

[19] = target: 5-hydroxytryptamine receptor 2A (Homo sapiens) (UniProt P28223); test: 5-hydroxytryptamine receptor 2A (HTR2A) small molecule agonists, cell-based qHTS assay (AID 1963587); also: nearly all actives have a fitted effect of over 30% in size; also: potency is read from the fitted curve at half-maximal effect
Method in brief: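 HTR2A-CHO cells, plated 18 h at 37 C/5% CO2, dye-loaded 1 h at 37 C; compounds in DMSO added by pin tool (agonist mode). Intracellular calcium flux read as kinetic fluorescence on FDSS over 2 min at 1 s intervals.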

[20] = target: D(2) dopamine receptor (Homo sapiens) (UniProt P14416); test: Dopamine D2 receptor (DRD2) small molecule agonists, cell-based qHTS assay (AID 1963594); also: nearly all actives have a fitted effect of over 35% in size
Method in brief: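 HEK293 cells stably expressing DRD2 were cultured 24 h at 37 C, then given Ro20-1724 (0.1 mM final) and compounds for 10 min at room temperature. NKH477 (200nM) was then added for 30 min. cAMP was read by HTRF.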
% is scaled to controls: 0 for no effect and ±100 for the full control effect.

CCCCCCCCCCCCOCCOCCOCCOCCOCCOCCOCCOCCOCCO
active: Potency [1] 29.8 µM | Potency [10] 9.18 µM
inactive: Potency [2] | Potency [3] | Potency [4] | Potency [5] | Potency [6] | Potency [7] | Potency [8] | Potency [9] | Potency [11] | Potency [12] | Potency [13] | Potency [14]

O=C(O)CO
inactive: Potency [1] | Potency [2] | Potency [3] | Potency [4] | Potency [15] | Potency [7] | Potency [8] | Potency [16] | Potency [17] | Potency [14]

CCCCC(CC)COS(=O)(=O)O (stereo not drawn)
inactive: Potency [1] | Potency [2] | Potency [3] | Potency [4] | Potency [15] | Potency [7] | Potency [8] | Potency [18] | Potency [19] | Potency [11] | Potency [16] | Potency [12] | Potency [20]

CN(C)CCOc1ccc(/C(=C(/CCCl)c2ccccc2)c2ccccc2)cc1
active: Potency [1] 22.8 µM | Potency [15] 30.3 µM | Potency [19] 40.9 µM | Potency [12] 57.2 µM | Potency [14] 57.2 µM
inactive: Potency [2] | Potency [3] | Potency [4] | Potency [10] | Potency [11] | Potency [20]

CC(C)c1ccc2ncccc2c1
inactive: Potency [1] | Potency [2] | Potency [3] | Potency [4] | Potency [15] | Potency [8] | Potency [18] | Potency [19] | Potency [10] | Potency [11] | Potency [16] | Potency [12] | Potency [20] | Potency [14]

CN1CCC[C@@H]1c1cccnc1
inactive: Potency [1] | Potency [2] | Potency [3] | Potency [4] | Potency [15] | Potency [7] | Potency [8] | Potency [16] | Potency [17] | Potency [12] | Potency [13] | Potency [20] | Potency [14]

CCCCCCCCCCCCCCCCN
inactive: Potency [1] | Potency [2] | Potency [4] | Potency [6] | Potency [15] | Potency [7] | Potency [8] | Potency [10] | Potency [11] | Potency [16] | Potency [17] | Potency [12] | Potency [20]
active: Potency [19] 23.9 µM

Cc1cc(=O)c2c(O)c3c(O)cc(=O)c4c3c3c(cc(O)c1c23)C(C)(C)C=4O
active: Potency [1] 4.11 µM | Potency [19] 0.657 µM
inactive: activity, positive = activation [2] 7.38% [at 19 µM] | activation [3] 3.73% [at 15.8 µM] | activation [4] 4.32% [at 11.8 µM] | activity change, negative = cytotoxicity [15] -4.38% [at 13.5 µM] | activity change, negative = cytotoxicity [7] -8.38% [at 13.5 µM] | activity, negative = inhibition [18] 1.4% [at 12.7 µM] | activity, negative = inhibition [10] 5.23% [at 12.6 µM] | activation [11] 13.3% [at 15.8 µM] | activity change, negative = inhibition [12] 0.889% [at 19 µM] | activation [13] 3.3% [at 19 µM] | activation [20] -19.9% [at 19 µM] | activity change, negative = inhibition [14] 5.59% [at 18.9 µM]

COc1c2occc2c(OC)c2c(=O)cc(C)oc12
inactive: Potency [1] | Potency [2] | Potency [3] | Potency [4] | Potency [7] | Potency [18] | Potency [19] | Potency [10] | Potency [11] | Potency [12] | Potency [13] | Potency [20] | Potency [14]

CCOc1ccc(NC(=O)CC(C)=O)cc1
inactive: Potency [1] | Potency [2] | Potency [3] | Potency [4] | Potency [15] | Potency [7] | Potency [8] | Potency [18] | Potency [10] | Potency [16] | Potency [12] | Potency [20] | Potency [14]

C[C@@H](O)[C@H]1C(=O)N2C(C(=O)O)=C(S[C@@H]3CN[C@H](CNS(N)(=O)=O)C3)[C@H](C)[C@H]12
inactive: Potency [1] | Potency [2] | Potency [3] | Potency [4] | Potency [15] | Potency [7] | Potency [8] | Potency [18] | Potency [19] | Potency [10] | Potency [11] | Potency [20] | Potency [14]

O=C(Cl)c1ccc(Cl)cc1Cl
inactive: Potency [1] | Potency [2] | Potency [4] | Potency [6] | Potency [15] | Potency [7] | Potency [8] | Potency [9] | Potency [10] | Potency [11] | Potency [16] | Potency [17] | Potency [12] | Potency [13] | Potency [20]

CCCc1ccc(OCC(=O)N2CCN(C(=O)COc3ccc(CCC)cc3OC)CC2)c(OC)c1
inactive: Potency [1] | Potency [2] | Potency [4] | Potency [6] | Potency [15] | Potency [7] | Potency [8] | Potency [9] | Potency [18] | Potency [19] | Potency [10] | Potency [11] | Potency [17] | Potency [12] | Potency [20] | Potency [14]
